According to ChEMBL document CHEMBL4513216, “Probing the Open Global Health Chemical Diversity Library for Multistage-Active Starting Points for Next-Generation Antimalarials” (ACS Infect Dis, 2020):
The whole screen tested about 69,000 compounds, of which about 8,600 (12%) showed an effect of 50% or more. Only a selection was taken, and strong results are over-represented in it overall.

test system: Plasmodium berghei; assay: Screen against P. berghei liver stage (PbLuc), transformed with Luciferase, at 10uM; type: functional, HepG2; settings: tested at 10 uM

Compound | INHIBITION [%]
CO[C@H]1CN(C(=O)OC(C)(C)C)CC1NCc1ccn(C)c1 (stereo partly drawn) | 39.6
CCOCCN1CCN(Cc2nnc(C3CC3)o2)CC1CC (stereo not drawn) | 0
Cc1nc(C2CCCN2Cc2ccn(C)c(=O)c2)no1 (stereo not drawn) | 5.7
Cc1ccc(OCC(O)CNC(=O)C2(c3ccc(F)cc3)CC2)cc1 (stereo not drawn) | -26.1
NC(=O)N1Cc2nccn2CC(Cn2ncccc2=O)C1 (stereo not drawn) | 61.9
CN1CCCC(Cc2cc(N(C)C)ncn2)C1 (stereo not drawn) | 38.7
Cn1cc(NC(=O)Cc2cccs2)c(=O)n(C)c1=O | -7.16
Cc1sc2c(C3CCCN(C(C)C)C3)nc(C)n2c1C (stereo not drawn) | -12.9
CCO[C@@H]1CCN(C(=O)N(C)C)[C@@H]1Cc1cnn(C)c1 | 12.4
COCCNC(=O)C[C@@H]1COC[C@H]2CN(C(=O)C3CCOCC3)C[C@@H]12 | 69.3
CNC(=O)CN1CCOCC12CCN(CCc1ccccc1)CC2 | 38.1
Cc1n[nH]cc1CNC(=O)[C@H]1CCCCN1C(=O)OC(C)(C)C | 34.1
CN(C)c1cc(CNc2cncc(-n3cccn3)n2)ccn1 | -6.14
COc1ccc(CN2CCCC(Cn3nc(C)nc3C)C2)cc1F (stereo not drawn) | -15.8
CCC1=N[C@@]2(CC[C@@H]3CN(CC4CC4)C[C@@H]32)C(=O)N1CC | 7.31
CNc1nc2c(c(C(=O)N3CCCC3)n1)CN(C(=O)c1cccs1)CC2 | -37.9
Cc1ccc(NC(=O)Nc2c[nH]c(=O)[nH]c2=O)c(Cl)c1 | 3.77
CN(C)C(=O)c1cc2ncc(C(=O)NC3CC3)cc2n1C | 2.59
CCN1CCO[C@@H]2CN(C(=O)c3ccc4[nH]ccc4c3)CC[C@@H]2C1 | 52.1
CNc1cccc(C2CCCN(C(=O)c3cnccn3)C2)n1 (stereo not drawn) | -37
CC(C)N(C)S(=O)(=O)c1ccc2c(c1)CCN(C(=O)c1ccccn1)C2 | -12.1
NC(=O)c1cccc(CN2CCOC(Cn3cccn3)C2)c1 (stereo not drawn) | 30.2
CCOC(=O)[C@]12CCCN(Cc3cccs3)C[C@H]1CN(CC(C)C)C2 | 60.3
O=C1NCC[C@]12CN(CC1CCOCC1)C[C@H]2c1ccccc1 | 29.5
CCOC(=O)NCc1nn(CCN2CCCC2)c(=O)c2ccccc12 | 48.8

Compound | INHIBITION [%]
O=C(c1cnc(Cc2c(Cl)cccc2Cl)nc1O)N1CCNCC1 | 43.9
CCn1ncnc1CN(CCOC)Cc1ccc(C)cc1 | 49.9
CCc1sc(C(=O)N2CCC(Nc3ccc(C)nn3)CC2)cc1C | 42
COc1ccccc1OC1CCN(C(=O)c2c[nH]c(=O)[nH]c2=O)CC1 | -7.76
CC(=O)N1CCC(c2[nH]ncc2S(C)(=O)=O)CC1 | 4.41
Cn1cc(CCC(=O)N2CCN(Cc3ccncc3)CC2)cn1 | 27.1
CNC(=O)c1cc2c(nc1NCC1CC1)CCN(c1ccncn1)CC2 | 32.4
Cc1cnn(CC2CCCN2C(=O)c2csc(-c3nnc[nH]3)n2)c1 (stereo not drawn) | -73.2
CC(C)NC(=O)C1CN(C(=O)CCc2ccccc2)CC12CCOCC2 (stereo not drawn) | 20.9
CN(C)c1cc(CNc2ccc(S(=O)(=O)C(C)(C)C)nc2)ccn1 | -1.35
Cn1ncc2c1C(COCC1CC1)CN(S(C)(=O)=O)C2 (stereo not drawn) | 33.4
C1CCN(CCO[C@@H]2CC[C@H]3[C@H]2OCCN3CC2CCOCC2)C1 | 34.4
CSc1nc(N)cc(N2C[C@H]3CC[C@@H](C2)N(Cc2cscn2)C3=O)n1 | 9.4
Cc1cc(CNC(=O)NCCC(=O)N2CCCc3ccccc32)no1 | 17.1
COCCS(=O)(=O)NC(C)c1ccc(-n2nc(C)cc2C)cc1 (stereo not drawn) | 69.7
O=C(c1ccncc1F)N1CCc2onc(COc3cccnc3)c2C1 | 29.9
Cc1nc(COCC2CN(C(=O)N(C)C)Cc3nccn3C2)cs1 (stereo not drawn) | 45.4
CCc1cc(NCc2cccnc2N2CCCCC2)n2ncnc2n1 | 36.2
COCCN1C[C@@H]2CC[C@H]1CN(C(=O)CCn1cc(Cl)cn1)C2 | 26.6
Cn1nc(C2CN(C(=O)c3cccnc3)C2)c2nccnc21 | 32.8
Cc1ccc(C(=O)CN2C(=O)c3ccccc3CS2(=O)=O)c(C)c1 | 65.3
CCc1csc(NC(=O)Nc2c(C)n[nH]c2C)n1 | -1.79
Cc1ccc(CN2CCN(Cc3ccncc3)CC2=O)cc1 | 50.3
c1ccc(CO[C@@H]2CN(Cc3nccs3)[C@@H]3COC[C@@H]32)nc1 | 59.3
Cc1nc(CN2CCCC2c2noc(C3CC3)n2)nc2ccccc12 (stereo not drawn) | 80.25

Compound | INHIBITION [%]
Cn1cc(CN2CCc3c(COCC4CC4)cncc3C2)cn1 | 7.15
O=C(NCc1nnc2ccccn12)N1CCOC(c2cccs2)C1 (stereo not drawn) | 63.5
COc1cc(C)c(C2CC(=O)Nc3cc(NS(C)(=O)=O)ccc32)cc1C (stereo not drawn) | -5.22
C[C@H]1C[C@@H]2CCN(C(=O)c3cnccn3)C[C@H]2O1 | 7.31
CCN1CCN(C(=O)Cn2ncc3c2c(C)nn3C(C)C)CC1 | 15.9
O=C(NC1CCCC1)N1C[C@H]2CN(c3ccncc3)C[C@@]2(C(=O)O)C1 | 28.7
O=C(O)COc1ccc(Cl)cc1CN1CCC2(CCNCC2)CC1 | 5.46
CC(C)C(NC(=O)NCCNc1cnccn1)c1cccs1 (stereo not drawn) | 36.1
COCCN(Cc1ccccn1)C(=O)CC1OCCc2sccc21 (stereo not drawn) | 35
O=C(NCc1ccccn1)Nc1cc(C(F)(F)F)c[nH]c1=O | 57.2
COCCNc1cc(-c2ccccc2C(=O)O)c2cc[nH]c2n1 | 30.3
CC(C)CN(C)Cc1nc2c(cnn2C)c(=O)[nH]1 | -14.935
CSc1ccc(-c2nc(CN3CCC(C(N)=O)CC3)c(C)o2)cc1 | -10.2375
Cc1ccccc1CN(Cc1ccncc1)CC(C)C | 21.5
CC[C@H]1NCCC[C@]12CCC(=O)N2Cc1ccncc1 | 17.4
CC(C)NC(=O)[C@H]1C[C@H]2CN(C(=O)NCCc3ccccc3)C[C@@H]1O2 | 5.67
CS(=O)(=O)N1CCOCC2(CCN(C(=O)c3cccnc3)CC2)C1 | 18.5
CCOc1nc2cnccc2n(CC(=O)NCc2ccc(C)cc2)c1=O | 53.1
COc1ccc(-c2nc3c([nH]2)CCNC3)c(OC)c1OC | 28.7
O=C([C@@H]1CCO[C@@H]2CCN(CC3CCOCC3)C[C@H]21)N1CCCC1 | 30.3
C[C@@]1(O)CCN(C2CCOCC2)C[C@H]1n1ccc(=O)[nH]c1=O | 10.95
Cc1nc(N2CCC(O)(c3ccc(F)cc3)CC2)c2c(C)nn(C)c2n1 | 51.2
COCCN1C(=O)[C@]2(CC[C@@H]3CN(Cc4ccccc4F)C[C@@H]32)N=C1C | 14.9
CC(C)c1nc(C2CCCN2Cc2ccncc2Cl)no1 (stereo not drawn) | 53.9
COCCNc1nc2c(c(NCCc3cccs3)n1)CCNCC2 | 28

Compound | INHIBITION [%]
COc1cccc(CN2CC[C@H](c3nnc(-c4ccco4)o3)C2)c1 | -26.1
CN(C)C(=O)CCCS(=O)(=O)Cc1cc(Cl)c2c(c1)OCCO2 | 31.9
COC(=O)c1ccc(S(=O)(=O)NCC(O)c2sccc2C)cc1 (stereo not drawn) | -11.8
Cc1ccccc1N1CCCN(C(=O)CN2C(=O)OC[C@@H]2C(C)C)CC1 | 23
COCCC(=O)N1C[C@@H](c2ccccc2F)[C@@]2(CCCC(=O)N2)C1 | 29.5
Cc1nnsc1C(=O)NCc1nn(C)c2c1COCC2 | -2.09
Cc1nnsc1C(=O)NCCn1ccc(-c2ccncc2)n1 | 61.5
CC(O)CN1CCC(CNCc2ccccc2F)CC1 (stereo not drawn) | -34.365
CC(C)(C)C(=O)N1CCC(n2nc(-c3ccco3)ccc2=O)CC1 | -4.51
COc1cc(N2CCC3(C2)CN(c2cccnc2)C(=O)CN3C)ncn1 (stereo not drawn) | 30.3
Cc1noc(-c2ccnc(N3CCC(CN4CCOCC4)CC3)c2)n1 | 69.4
CCOc1ncccc1NC(=O)NC1CCN(C(C)=O)CC1 | 5.7
CN(CC(=O)N1CCCC1)Cc1nc2c(cnn2C)c(=O)[nH]1 | 64
CN(C)C(=O)Cc1nc(CN2CCCCC2Cn2cncn2)cs1 (stereo not drawn) | 19.1
N#CC1(NC(=O)c2ccc(-c3nc(C4CC4)n[nH]3)cc2)CC1 | 8.38
O=C(NCc1nnc2ccccn12)N1CCc2sccc2C1 | -27.6
CCOC(=O)[C@]12CCCN(Cc3nccs3)C[C@H]1CN(CCN(C)C)C2 | 15.1
CC(C)Nc1nc2c(c(NC3CC3)n1)CCN(C(=O)C1CCOC1)CC2 (stereo not drawn) | 34.3
Cc1cc2n(n1)[C@@H](C(F)(F)F)C[C@@H](C1CCN(C(=O)C3CC3)CC1)N2 | -4.51
COCCN1CC[C@H]2CN(Cc3ccc(C)s3)C[C@@H]2C1=O | -75
CCOc1ccnc(NCCc2nc(C)cc(=O)[nH]2)n1 | 23.3
Cc1nc(C)c(CC(=O)N2C[C@@H]3CC[C@H]2CN(c2cnccn2)C3)s1 | -102
Cc1nccn1-c1cccc(C2CCCN2S(=O)(=O)N(C)C)n1 (stereo not drawn) | 53
